Test [1] in a line: ATG_Sox_CIS: Attagene CIS-FACTORIAL HepG2 Assay for human SRY-box transcription factor (SOX) (AID 2282960). The following applies: HepG2 Attagene cis-factorial SOX reporter, mRNA; actives raise or lower the signal. Summed up:
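HepG2 cells transiently transfected with multiple cis-regulated reporter units, then dosed for 24 h. Reporter mRNA quantified by RT-PCR, fluorescent labelling, HpaI digestion and capillary electrophoresis; bidirectional fit versus DMSO.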

Test [2] concerns the target Transcription factor Sp1 (Homo sapiens) (UniProt P08047). As to the kind of experiment: ATG_Sp1_CIS: Attagene CIS-FACTORIAL HepG2 Assay for human Specificity Protein 1 (Sp1) (AID 2282961). Particulars: HepG2 Sp1 cis-reporter transcription, actives raise or lower the signal. The method, boiled down:
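HepG2 cells transiently transfected with multiplexed cis-regulated reporter constructs, chemical exposure 24 h. Reporter mRNA quantified by RT-PCR with capillary electrophoresis; bidirectional fit relative to DMSO.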

Test [3] is described as follows: ATG_SREBP_CIS: Attagene CIS-FACTORIAL HepG2 Assay for human Sterol Regulatory Element Binding (SREBP) (AID 2282962). The following applies: HepG2 Attagene cis-factorial SREBP reporter, mRNA; actives raise or lower the signal. The method, boiled down:
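HepG2 cells transiently transfected with multiplexed cis-promoter reporter units sensing endogenous transcription factors; reporter mRNA measured 24 h after dosing by RT-PCR, 6-FAM labeling, HpaI digestion and capillary electrophoresis. Bidirectional fit versus DMSO.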

The target in test [4] is Signal transducer and activator of transcription 3 (Homo sapiens) (UniProt P40763). Kind of test: ATG_STAT3_CIS: Attagene CIS-FACTORIAL HepG2 Assay for human Signal Transducer and Activator of Transcription 3 (STAT3) (AID 2282963). The following applies: HepG2, Attagene cis-factorial STAT3 reporter transcription; actives raise or lower the signal. The method, boiled down: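 Transcript-level reporter assay. HepG2 transient MRTU transfection, 24 h exposure, fluorescence detection after RT-PCR and CE; DMSO baseline.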

Test [5] is described as follows: ATG_TA_CIS: Attagene CIS-FACTORIAL HepG2 Assay for human TA Basal Promoter (AID 2282964). Particulars: HepG2 Attagene CIS-factorial TA basal promoter reporter; actives raise or lower the signal. Summed up: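 Fluorescence from labelled RT-PCR reporter fragments, separated by capillary electrophoresis, gives the signal. Cells: HepG2 transiently carrying multiple reporter units, 24 h chemical dosing. Gain or loss relative to DMSO.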

A short description of test [6]: ATG_TCF_b_cat_CIS: Attagene CIS-FACTORIAL HepG2 Assay for human T-Cell-Factor with beta-catenin (TCF/b-cat) (AID 2282965). Particulars: HepG2 TCF/beta-catenin cis-reporter transcription, actives raise or lower the signal. Summed up: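 Using capillary electrophoresis as the read-out, labelled reporter cDNA fragments from transiently transfected HepG2 were sized and quantified. Exposure lasted 24 hours; activity in either direction was referenced to DMSO.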

The nature of test [7]: ATG_TAL_CIS: Attagene CIS-FACTORIAL HepG2 Assay for human TAL Basal Promoter (AID 2282966).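 Further: background control endpoint measuring basal TAL promoter reporter mRNA not a specific factor.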 The following applies: HepG2 Attagene cis-factorial TAL promoter reporter; actives raise or lower the signal. Summed up:
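In this cell-based multiplex, HepG2 liver cells bearing cis-promoter reporter constructs are dosed for 24 hours. Total RNA is reverse-transcribed and amplified, labelled fragments are sized by capillary electrophoresis, and signal changes are fitted bidirectionally versus DMSO.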

Test [8] is described as follows: ATG_TGFb_CIS: Attagene CIS-FACTORIAL HepG2 Assay for human Transforming Growth Factor (TGF) (AID 2282967). Particulars: HepG2 Attagene CIS TGFb reporter, mRNA transcription; actives raise or lower the signal. Summed up: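 Bidirectional fitting relative to DMSO gave the endpoint. Underlying data: reporter mRNA from HepG2 cells carrying transiently transfected cis-regulated reporter constructs, harvested 24 h after dosing and analyzed by RT-PCR and capillary electrophoresis.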

Test [9] is described as follows: ATG_VDRE_CIS: Attagene CIS-FACTORIAL HepG2 Assay for human Vitamin D Receptor Element (VDRE) (AID 2282968). Particulars: HepG2 VDRE cis-reporter transcription, actives raise or lower the signal. The method, boiled down:
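RT-PCR/CE readout of reporter mRNA; HepG2, transient transfection, 24 h dosing; DMSO baseline; bidirectional analysis.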

The target of test [10] is Steroid hormone receptor ERR1 (Homo sapiens) (UniProt P11474). Kind of test: ATG_ERRa_TRANS: Attagene TRANS-FACTORIAL HepG2 Assay for human Estrogen-Related Receptor alpha (ERRa) (AID 2282971; active means hit-call score of the fitted dose curve at least 0.9, where 1 is the maximum). The following applies: HepG2 Attagene TRANS reporter, ERRa transactivation. The method, boiled down: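 Transfected HepG2, 24 h dosing, ERRa-Gal4 chimera driving GAL4-UAS reporter. Readout: reporter mRNA via RT-PCR plus capillary electrophoresis (fluorescence). Positive direction vs DMSO control.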

The target in test [11] is X-box-binding protein 1 (Homo sapiens) (UniProt P17861). As to the kind of experiment: ATG_Xbp1_CIS: Attagene CIS-FACTORIAL HepG2 Assay for human X-box Binding Protein 1 (XBP1) (AID 2282972). Particulars: HepG2 XBP1 cis-element reporter, Attagene multiplex; actives raise or lower the signal. Summed up:
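HepG2 cells transiently transfected with multiple cis-element reporter units report endogenous TF activity; 24 h exposure, then reporter mRNA measured by RT-PCR, 6-FAM labelling, HpaI digestion and capillary electrophoresis. Bidirectional fitting versus DMSO.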

Test [12] can be described thus: ATG_M_19_TRANS: Attagene TRANS-FACTORIAL HepG2 Assay for M19 Transcription Factor (Internal Marker) (AID 2282974; active means hit-call score of the fitted dose curve at least 0.9, where 1 is the maximum). The following applies: HepG2 Attagene TRANS-FACTORIAL M19 internal marker reporter. The method, boiled down: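 HepG2 transiently transfected with GAL4-UAS multiplex reporter constructs, exposed 24 h; reporter RNA quantified by RT-PCR, 6-FAM labeling, HpaI digestion and capillary electrophoresis; internal background marker fitted upward versus DMSO.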

Test [13] has as its target Estrogen-related receptor gamma (Homo sapiens) (UniProt P62508). As to the kind of experiment: ATG_ERRg_TRANS: Attagene TRANS-FACTORIAL HepG2 Assay for human Estrogen-Related Receptor gamma (ERRg) (AID 2282977; active means hit-call score of the fitted dose curve at least 0.9, where 1 is the maximum;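 further: hits increase reporter signal over DMSO so potencies reflect activators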). Particulars: HepG2 Attagene TRANS reporter, ERRg transactivation. Summed up:
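Transfect HepG2 with multiple GAL4-UAS reporter transcription units; dose chemicals 24 h; isolate RNA, reverse-transcribe with oligo(dT), PCR-amplify, label with 6-FAM, digest with HpaI; size fragments by capillary electrophoresis. DMSO serves as negative control.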

Test [14] deals with Bile acid receptor (Homo sapiens) (UniProt Q96RI1). Kind of test: ATG_FXR_TRANS: Attagene TRANS-FACTORIAL HepG2 Assay for Farnesoid X Receptor (FXR) (AID 2282979; active means hit-call score of the fitted dose curve at least 0.9, where 1 is the maximum;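 further: hits raise reporter mRNA above DMSO so AC50 marks FXR activation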). Particulars: HepG2 Attagene TRANS FXR-GAL4 reporter transcription. Summed up: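 Read-out: fluorescent reporter transcripts quantified by capillary electrophoresis after RT-PCR of total RNA. Source cells were HepG2 transiently carrying chimeric NR-GAL4 plus GAL4-UAS reporter units, dosed 24 h. Activity fitted upward relative to DMSO baseline.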

Test [15] concerns the target Estrogen receptor (Homo sapiens) (UniProt P03372). As to the kind of experiment: ATG_ERa_TRANS: Attagene TRANS-FACTORIAL HepG2 Assay for human Estrogen Receptor alpha (ERa) (AID 2282970; active means hit-call score of the fitted dose curve at least 0.9, where 1 is the maximum). The following applies: HepG2 Attagene TRANS ERa GAL4 reporter, mRNA. The method, boiled down:
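After 24 h of compound treatment, RNA from HepG2 cells bearing transfected GAL4-UAS reporter constructs is converted to cDNA, amplified and fluorescently labelled. Capillary electrophoresis resolves the ERa-linked reporter; DMSO serves as negative control.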

Test [16] deals with Nuclear receptor subfamily 1 group I member 3 (Homo sapiens) (UniProt Q14994). As to the kind of experiment: ATG_CAR_TRANS: Attagene TRANS-FACTORIAL HepG2 Assay for human Constitutive Androstane Receptor (CAR) (AID 2282969; active means hit-call score of the fitted dose curve at least 0.9, where 1 is the maximum;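 further: activators raise reporter mRNA above DMSO so AC50 marks induction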). Particulars: HepG2 Attagene TRANS-FACTORIAL CAR reporter. The method, boiled down: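 HepG2 cells transiently transfected with multiplexed GAL4-UAS reporter units expressing chimeric NR-Gal4 proteins; compound exposure 24 h. Reporter mRNA measured by RT-PCR, 6-FAM labelling, HpaI digestion and capillary electrophoresis; gain-of-signal fitted against DMSO baseline.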

The nature of test [17]: ATG_GAL4_TRANS: Attagene TRANS-FACTORIAL HepG2 Assay for GAL4 (Internal Marker) (AID 2282976; active means hit-call score of the fitted dose curve at least 0.9, where 1 is the maximum). The following applies: HepG2 Attagene TRANS GAL4 internal marker reporter. The method, boiled down: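 RT-PCR/capillary electrophoresis readout of reporter mRNA. HepG2, transient MRTU transfection (GAL4-UAS reporters), 24 h compound exposure. Background-control endpoint, positive direction vs DMSO baseline.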

Test [18] in a line: ATG_RORE_CIS: Attagene CIS-FACTORIAL HepG2 Assay for human RAR-related Orphan Receptor Element (RORE) (AID 2282959). Particulars: HepG2 Attagene cis-factorial RORE reporter, mRNA; actives raise or lower the signal. Summed up: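 HepG2 cells carrying transiently transfected cis-regulated reporter units; RORE-driven reporter mRNA quantified 24 h post-dosing by RT-PCR, 6-FAM primer extension, HpaI digestion and capillary electrophoresis. Bidirectional fit versus DMSO.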

For test [19], the target named is Glucocorticoid receptor (Homo sapiens) (UniProt P04150). Kind of test: ATG_GR_TRANS: Attagene TRANS-FACTORIAL HepG2 Assay for human Glucocorticoid Receptor (GR) (AID 2282978; active means hit-call score of the fitted dose curve at least 0.9, where 1 is the maximum;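 further: activators score as hits since higher reporter transcript over DMSO is fitted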). Particulars: HepG2 Attagene TRANS GR reporter, mRNA transcription. Summed up: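 HepG2 cells transiently transfected with GAL4-UAS reporter units and exogenous GR-Gal4 chimera, dosed 24 h. Reporter mRNA by RT-PCR, FAM labeling, HpaI digest and capillary electrophoresis; gain-of-signal fit versus DMSO.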

In general, AC50 refers to the midpoint of the concentration-response curve, whichever way the signal moves.

Structures are written as SMILES. Records with an inconclusive call do not appear. Activity calls are given as the source filed them. How the source made its calls, unless noted: active means hit-call score of the fitted dose curve at least 0.9, where 1 is the maximum; inactive means score below 0.9.

Chain of Estrogen-related receptor gamma (Homo sapiens) (P62508 whole entry, looked up, the tested form may be a part): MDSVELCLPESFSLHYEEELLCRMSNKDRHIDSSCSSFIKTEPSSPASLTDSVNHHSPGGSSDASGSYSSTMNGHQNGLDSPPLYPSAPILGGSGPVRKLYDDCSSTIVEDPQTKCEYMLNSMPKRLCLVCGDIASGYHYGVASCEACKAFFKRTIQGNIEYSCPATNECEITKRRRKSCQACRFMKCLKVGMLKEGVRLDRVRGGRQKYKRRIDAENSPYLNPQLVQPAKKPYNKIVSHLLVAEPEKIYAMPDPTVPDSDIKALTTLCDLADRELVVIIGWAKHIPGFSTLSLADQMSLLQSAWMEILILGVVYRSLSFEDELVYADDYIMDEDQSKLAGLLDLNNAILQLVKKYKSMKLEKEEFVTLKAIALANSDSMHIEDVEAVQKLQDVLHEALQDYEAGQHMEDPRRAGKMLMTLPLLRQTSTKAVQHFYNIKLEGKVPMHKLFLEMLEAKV
Chain of Bile acid receptor (Homo sapiens) (Q96RI1 whole entry, looked up, the tested form may be a part): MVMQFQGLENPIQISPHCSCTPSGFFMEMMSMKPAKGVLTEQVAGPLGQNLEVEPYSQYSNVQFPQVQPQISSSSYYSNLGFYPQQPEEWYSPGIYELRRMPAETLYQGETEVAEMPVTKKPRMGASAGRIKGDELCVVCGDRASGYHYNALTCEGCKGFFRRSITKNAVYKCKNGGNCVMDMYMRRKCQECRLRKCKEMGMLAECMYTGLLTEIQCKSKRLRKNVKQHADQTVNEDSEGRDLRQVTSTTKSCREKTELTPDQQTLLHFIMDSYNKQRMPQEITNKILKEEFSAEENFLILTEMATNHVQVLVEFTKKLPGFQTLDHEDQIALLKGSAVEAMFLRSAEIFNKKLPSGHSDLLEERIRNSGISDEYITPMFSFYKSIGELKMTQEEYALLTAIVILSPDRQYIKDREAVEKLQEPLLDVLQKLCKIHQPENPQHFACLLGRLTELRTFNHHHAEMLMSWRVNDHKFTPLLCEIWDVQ
Chain of Nuclear receptor subfamily 1 group I member 3 (Homo sapiens) (Q14994 whole entry, looked up, the tested form may be a part): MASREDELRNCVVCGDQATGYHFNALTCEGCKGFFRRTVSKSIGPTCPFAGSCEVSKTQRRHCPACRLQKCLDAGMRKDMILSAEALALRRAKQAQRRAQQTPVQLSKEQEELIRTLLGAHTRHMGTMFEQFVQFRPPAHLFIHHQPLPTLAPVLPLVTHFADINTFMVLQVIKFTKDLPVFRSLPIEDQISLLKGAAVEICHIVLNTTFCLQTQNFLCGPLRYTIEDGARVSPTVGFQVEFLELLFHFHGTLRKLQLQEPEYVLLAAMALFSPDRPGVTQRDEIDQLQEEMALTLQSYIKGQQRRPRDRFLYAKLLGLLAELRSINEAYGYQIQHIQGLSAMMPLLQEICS
Chain of Signal transducer and activator of transcription 3 (Homo sapiens) (P40763 whole entry, looked up): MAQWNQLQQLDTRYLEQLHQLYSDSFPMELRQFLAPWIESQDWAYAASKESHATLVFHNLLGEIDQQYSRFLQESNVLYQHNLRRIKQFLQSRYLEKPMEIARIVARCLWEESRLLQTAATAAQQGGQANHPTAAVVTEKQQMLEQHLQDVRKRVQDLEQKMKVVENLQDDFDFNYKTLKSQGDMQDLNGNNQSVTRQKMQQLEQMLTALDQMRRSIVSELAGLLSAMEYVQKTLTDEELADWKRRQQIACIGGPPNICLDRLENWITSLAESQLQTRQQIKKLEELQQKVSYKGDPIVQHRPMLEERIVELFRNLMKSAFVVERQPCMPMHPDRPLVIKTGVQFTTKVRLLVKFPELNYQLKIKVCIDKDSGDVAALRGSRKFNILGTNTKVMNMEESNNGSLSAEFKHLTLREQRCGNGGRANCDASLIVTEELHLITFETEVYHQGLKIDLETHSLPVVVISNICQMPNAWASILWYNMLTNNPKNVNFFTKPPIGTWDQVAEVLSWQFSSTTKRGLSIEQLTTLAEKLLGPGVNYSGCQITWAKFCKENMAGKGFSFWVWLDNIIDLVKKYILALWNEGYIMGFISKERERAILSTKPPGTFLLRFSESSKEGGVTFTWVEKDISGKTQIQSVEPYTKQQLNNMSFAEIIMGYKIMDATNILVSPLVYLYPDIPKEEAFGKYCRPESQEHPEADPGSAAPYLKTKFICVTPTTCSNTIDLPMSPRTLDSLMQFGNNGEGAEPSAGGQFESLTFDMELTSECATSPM
Chain of Estrogen receptor (Homo sapiens) (P03372 whole entry, looked up, the tested form may be a part): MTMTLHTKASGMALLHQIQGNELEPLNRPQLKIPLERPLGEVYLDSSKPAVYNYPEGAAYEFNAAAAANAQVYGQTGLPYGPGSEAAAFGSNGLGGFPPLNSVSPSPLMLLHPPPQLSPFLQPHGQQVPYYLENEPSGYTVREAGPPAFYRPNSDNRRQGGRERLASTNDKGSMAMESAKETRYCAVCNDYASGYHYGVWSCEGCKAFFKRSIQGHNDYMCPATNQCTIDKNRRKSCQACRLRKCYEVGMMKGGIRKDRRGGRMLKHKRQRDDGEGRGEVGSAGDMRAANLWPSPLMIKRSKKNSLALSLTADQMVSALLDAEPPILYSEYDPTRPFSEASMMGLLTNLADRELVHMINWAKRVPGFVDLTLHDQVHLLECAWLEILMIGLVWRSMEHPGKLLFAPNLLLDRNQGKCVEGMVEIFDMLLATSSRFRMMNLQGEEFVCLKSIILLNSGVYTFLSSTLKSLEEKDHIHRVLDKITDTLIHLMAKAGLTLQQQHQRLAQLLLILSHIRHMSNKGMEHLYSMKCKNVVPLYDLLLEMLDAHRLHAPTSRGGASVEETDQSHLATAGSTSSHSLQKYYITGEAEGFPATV
Chain of Transcription factor Sp1 (Homo sapiens) (P08047 whole entry, looked up): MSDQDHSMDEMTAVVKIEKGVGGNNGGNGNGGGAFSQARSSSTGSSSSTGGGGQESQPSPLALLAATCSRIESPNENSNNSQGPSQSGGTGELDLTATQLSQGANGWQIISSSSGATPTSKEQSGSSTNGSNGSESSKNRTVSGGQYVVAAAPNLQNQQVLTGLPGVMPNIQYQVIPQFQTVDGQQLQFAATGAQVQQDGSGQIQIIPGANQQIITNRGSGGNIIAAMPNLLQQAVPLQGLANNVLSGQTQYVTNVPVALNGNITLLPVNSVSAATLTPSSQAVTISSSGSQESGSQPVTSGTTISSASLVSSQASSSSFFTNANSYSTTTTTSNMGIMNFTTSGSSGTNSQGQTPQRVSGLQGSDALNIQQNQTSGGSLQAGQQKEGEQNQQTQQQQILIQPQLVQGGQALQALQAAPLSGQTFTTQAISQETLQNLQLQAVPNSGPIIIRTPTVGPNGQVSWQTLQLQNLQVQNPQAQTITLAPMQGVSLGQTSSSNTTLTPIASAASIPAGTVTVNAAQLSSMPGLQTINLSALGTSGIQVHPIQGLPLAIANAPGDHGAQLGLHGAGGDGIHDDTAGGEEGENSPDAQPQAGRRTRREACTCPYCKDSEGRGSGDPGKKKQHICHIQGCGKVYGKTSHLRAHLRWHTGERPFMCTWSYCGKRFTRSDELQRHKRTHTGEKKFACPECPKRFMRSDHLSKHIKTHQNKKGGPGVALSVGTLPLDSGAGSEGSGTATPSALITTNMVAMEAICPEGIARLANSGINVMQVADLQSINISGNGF
Chain of X-box-binding protein 1 (Homo sapiens) (P17861 whole entry, looked up): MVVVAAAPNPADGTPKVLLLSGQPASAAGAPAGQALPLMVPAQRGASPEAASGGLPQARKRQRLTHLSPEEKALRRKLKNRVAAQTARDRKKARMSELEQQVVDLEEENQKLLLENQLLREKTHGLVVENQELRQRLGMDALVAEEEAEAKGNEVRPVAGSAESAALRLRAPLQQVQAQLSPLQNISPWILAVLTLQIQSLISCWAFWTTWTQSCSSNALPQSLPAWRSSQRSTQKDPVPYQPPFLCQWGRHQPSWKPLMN
Chain of Steroid hormone receptor ERR1 (Homo sapiens) (P11474 whole entry, looked up, the tested form may be a part): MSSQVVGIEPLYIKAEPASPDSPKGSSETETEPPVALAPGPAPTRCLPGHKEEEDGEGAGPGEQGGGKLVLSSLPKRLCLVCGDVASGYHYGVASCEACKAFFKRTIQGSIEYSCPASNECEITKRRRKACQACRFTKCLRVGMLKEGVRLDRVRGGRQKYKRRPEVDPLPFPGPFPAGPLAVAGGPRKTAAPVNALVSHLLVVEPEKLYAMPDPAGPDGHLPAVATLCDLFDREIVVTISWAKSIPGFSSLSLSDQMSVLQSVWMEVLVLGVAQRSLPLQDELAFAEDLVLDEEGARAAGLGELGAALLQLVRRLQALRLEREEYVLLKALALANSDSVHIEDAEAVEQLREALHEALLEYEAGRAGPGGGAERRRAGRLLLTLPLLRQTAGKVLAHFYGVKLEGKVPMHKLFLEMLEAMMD
Chain of Glucocorticoid receptor (Homo sapiens) (P04150 whole entry, looked up, the tested form may be a part): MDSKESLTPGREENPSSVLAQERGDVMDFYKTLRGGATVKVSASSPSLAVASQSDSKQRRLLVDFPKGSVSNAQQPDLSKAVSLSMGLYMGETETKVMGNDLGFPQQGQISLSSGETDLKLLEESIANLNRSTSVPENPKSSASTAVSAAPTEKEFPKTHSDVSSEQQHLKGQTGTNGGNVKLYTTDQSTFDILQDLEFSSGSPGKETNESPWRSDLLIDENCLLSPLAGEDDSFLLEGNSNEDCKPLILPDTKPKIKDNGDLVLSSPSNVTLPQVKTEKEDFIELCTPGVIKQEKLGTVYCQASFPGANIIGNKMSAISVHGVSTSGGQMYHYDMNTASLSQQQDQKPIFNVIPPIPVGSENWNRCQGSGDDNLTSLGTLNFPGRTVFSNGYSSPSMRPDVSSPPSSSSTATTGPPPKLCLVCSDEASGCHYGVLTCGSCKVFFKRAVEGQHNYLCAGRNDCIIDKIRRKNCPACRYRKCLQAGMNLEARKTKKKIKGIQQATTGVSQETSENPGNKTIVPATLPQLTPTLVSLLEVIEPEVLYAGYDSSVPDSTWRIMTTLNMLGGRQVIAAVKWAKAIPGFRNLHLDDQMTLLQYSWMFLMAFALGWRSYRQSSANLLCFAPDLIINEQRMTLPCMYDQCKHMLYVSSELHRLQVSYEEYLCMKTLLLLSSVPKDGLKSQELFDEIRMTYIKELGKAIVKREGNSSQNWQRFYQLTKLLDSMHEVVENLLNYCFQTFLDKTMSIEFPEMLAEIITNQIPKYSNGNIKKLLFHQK

As to `Clc1cc(C(Cl)(Cl)Cl)cnc1Cl`, the compound was called inactive in [1], in test [2], in test [4], in test [5], in [7] and in test [8]. In addition, the call in test [9], in test [10], in test [11], in [12], in [13] and in [14] was inactive. Further, the AC50 is 17500 nM (active) in test [3] and 8550 nM (active) in test [6].

With `CCOP(=O)(OCC)SCCSCC`, the outcome in test [1], in test [2], in test [3], in test [4], in [5] and in test [6] was inactive. Also, the result in test [7], in [8], in [9], in [15], in test [10] and in test [11] was inactive.

With `CCOC(=O)C(SP(=S)(OC)OC)c1ccccc1` (stereo not drawn), the result in test [1], in test [2], in [3], in test [4], in test [5] and in [6] was inactive. Moreover, the result in test [7], in [8], in test [9], in test [16], in test [11] and in [17] was inactive. Moreover, in test [13], the compound was classed as inactive. For the same compound, the AC50 in [14] was 30700 nM (active).

As for `CC(C)(c1ccccc1)c1cc(-n2nc3ccccc3n2)c(O)c(C(C)(C)c2ccccc2)c1`, the compound was called inactive in [18], in [2], in test [3], in test [4], in test [5] and in test [6]. The outcome in test [7], in [8], in test [16] and in test [11] was inactive.

For the compound `[Cl][Sn]([c]1ccccc1)([c]1ccccc1)[c]1ccccc1`, the result in test [18], in [3], in test [4], in test [6], in test [8] and in test [13] was inactive. For the same compound, the compound was classed as inactive in test [14]. In addition, the AC50 is 1660 nM (active) in test [2], 251 nM (active) in [5], 1130 nM (active) in [7] and 242 nM (active) in test [11].

In the case of `CCC[N+](CCC)(CCC)CCC`, the outcome in test [18], in test [2], in test [3], in test [4], in test [5] and in test [6] was inactive. Moreover, the outcome in [7], in test [8], in test [10], in test [11], in test [12] and in [17] was inactive.

For the compound `CCN(CC)C(=O)C(Cl)=C(C)OP(=O)(OC)OC`, the compound was classed as inactive in test [18], in [2], in [3], in test [4], in test [5] and in [6]. Besides, the call in test [7], in [8], in test [9], in test [11] and in test [19] was inactive.

Take `BrCc1ccc(Br)cc1`: the compound was called inactive in test [18], in [2], in test [3], in [4], in test [5] and in test [7]. In addition, the compound was classed as inactive in test [8], in test [9], in [16], in [11], in test [17] and in [14].

Take `CC1(C)[C@H](C(=O)O[C@H](C#N)c2cccc(Oc3ccccc3)c2)[C@@H]1/C=C(\Cl)C(F)(F)F`: the result in test [18], in [2], in test [3], in [4], in test [5] and in test [6] was inactive. The call in [7], in test [8], in test [16], in test [11], in [17] and in test [19] was inactive. Moreover, the call in test [14] was inactive.

Consider `[F][Sn]([c]1ccccc1)([c]1ccccc1)[c]1ccccc1`, for which the AC50 in test [18] is 31.9 nM (active); in [2], 303 nM (active); in test [4] it was 597 nM (active); in test [5] it was 580 nM (active); in test [11], 326 nM (active). The outcome in [3], in [6], in test [7], in [8], in [15] and in test [12] was inactive. Moreover, the outcome in [14] was inactive.

For the compound `Nc1ccc(-c2ccccc2)cc1`, the outcome in test [1], in test [2], in test [3], in test [4], in [5] and in test [6] was inactive. Moreover, the call in test [7], in [8], in test [9], in [16] and in test [11] was inactive. Moreover, in [15], the AC50 is 14800 nM (active).

The values are drawn from PubChem BioAssay (EPA / NIEHS).
